# Experimental data from PubChem BioAssay (NCATS).
# “And” between values parts separate entries of the source, which are not always exact repeats. Identical values can stand only once. Results filed as inconclusive are left out. Some structures have more than one record in an assay (separate samples or runs), and their calls can disagree. The source made the active and inactive calls. Unless noted, the call rests on the fitted dose curve.
# Test system: not listed separately
# Assay: P-glycoprotein substrates identified in KB-8-5-11 adenocarcinoma cell line, qHTS therapeutic library screen (AID 1346987; active means well fitted inhibition curve with a large enough effect; further: nearly all actives have a fitted effect of over 65% in size; further: potency means the concentration at half of the fitted maximal effect)
# Conditions: KB-8-5-11 (P-gp overexpressing) viability, CellTiter-Glo, 72 h; series mostly up to 44.5 µM; activity change, negative = cytotoxicity: at the top concentration
# Procedure, shortened: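 Human cervical adenocarcinoma KB-8-5-11 cells, selected in colchicine to over-express P-gp and assayed without it, were exposed for 72 h to titrated compounds. An ATP-based luminescent viability signal gave AC50.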
# On the % scale 0 is the no-effect control and ±100 the full control effect.
SMILES,"activity change, negative = cytotoxicity",Potency,outcome
Cc1cn([C@H]2C=C[C@@H](CO)O2)c(=O)[nH]c1=O,8.18% [at 93.4 µM] (inactive),–,–
COc1ccc(CCN(C)CCCC(C#N)(c2ccc(OC)c(OC)c2)C(C)C)cc1OC (configuration not stated),–,20.6 µM (active),–
CCC1(C)CC(=O)NC1=O (configuration not stated),–,inactive,–
Clc1ccc2c(c1)C(N1CCNCC1)=Nc1ccccc1O2,–,inactive and 20.6 µM (active),–
CN(CCOc1ccc(NS(C)(=O)=O)cc1)CCc1ccc(NS(C)(=O)=O)cc1,–,–,inactive
Cn1c(=O)c2c(ncn2C)n(C)c1=O,7.39% (inactive),–,–

# Test system: not listed separately
# Assay: Natriuretic polypeptide receptor (hNpr1) antagonism - Pilot counterscreen GloSensor control cell line (AID 1347045); further: potency means the concentration at half of the fitted maximal effect
# Conditions: HEK293 cGMP GloSensor cells, SNP-stimulated luminescence, 20 min; series mostly up to 38.3 µM; activity change, negative = inhibition: at the top concentration
# Procedure, shortened: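 The SNP-driven cGMP luminescence signal (50 uM, 20 min, room temperature) was measured in GloSensor HEK293 control cells. Compounds were tested as a LOPAC titration series and preincubated for 30-50 min.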
SMILES,"activity change, negative = inhibition",Potency
O=c1c(O)c(-c2ccc(O)c(O)c2)oc2cc(O)cc(O)c12,-2.68% (inactive),–
CN(C)CCC=C1c2ccccc2C=Cc2ccccc21,-8.5% (inactive),–
O=C1c2c(O)ccc(O)c2C(=O)c2c(NCCNCCO)ccc(NCCNCCO)c21,–,10.4 µM (active)
Nc1ccn([C@H]2CC[C@@H](CO)O2)c(=O)n1,6.9% (inactive),–
O=C(c1ccc(OCCN2CCCCC2)cc1)c1c(-c2ccc(O)cc2)sc2cc(O)ccc12,-8.98% (inactive),–
O=C(CCCN1CCC(O)(c2ccc(Cl)cc2)CC1)c1ccc(F)cc1,0.38% (inactive),–
Nc1c2c(nc3ccccc13)CCCC2,7.03% (inactive),–
O=c1c(-c2ccc(O)cc2)coc2cc(O)cc(O)c12,-0.844% (inactive),–
COc1ccc2[nH]cc(CCNC(C)=O)c2c1,0.0655% (inactive),–
NCCc1cnc[nH]1,4.33% (inactive),–
CN(C)CCOC(c1ccccc1)c1ccccc1,5.37% (inactive),–
O=C1N(c2ccccc2)c2ccccc2C1(Cc1ccncc1)Cc1ccncc1,9.45% (inactive),–
CC(C)(Oc1ccc(C2CC2(Cl)Cl)cc1)C(=O)O (configuration not stated),-0.717% (inactive),–
NC(CO)C(=O)NNCc1ccc(O)c(O)c1O (configuration not stated),0.739% (inactive),–
Cc1cn([C@H]2C=C[C@@H](CO)O2)c(=O)[nH]c1=O,1.11% (inactive),–
CCC1(C)CC(=O)NC1=O (configuration not stated),-0.707% (inactive),–

# Target: Atrial natriuretic peptide receptor 1 (Homo sapiens) (UniProt P16066)
# Assay: Natriuretic polypeptide receptor (hNpr1) antagonism - Pilot screen (AID 1347049);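 further: agonist-evoked cGMP luminescence read 20 min after hNppA addition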
# Conditions: hNpr1 cells, antagonist mode cGMP read-out; series mostly up to 57.5 µM; activity change, negative = inhibition: at the top concentration
# Procedure, shortened: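 cGMP-sensor HEK293/hNpr1 cells, 1500/well, plated overnight at 37C. 2% GloSensor reagent, 2 h RT. Compound (23 nL pin transfer) 30 min RT, baseline luminescence pre-read. 0.1 nM hNppA, 20 min RT, post-read.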
# Atrial natriuretic peptide receptor 1 (Homo sapiens), sequence (P16066 whole entry, looked up): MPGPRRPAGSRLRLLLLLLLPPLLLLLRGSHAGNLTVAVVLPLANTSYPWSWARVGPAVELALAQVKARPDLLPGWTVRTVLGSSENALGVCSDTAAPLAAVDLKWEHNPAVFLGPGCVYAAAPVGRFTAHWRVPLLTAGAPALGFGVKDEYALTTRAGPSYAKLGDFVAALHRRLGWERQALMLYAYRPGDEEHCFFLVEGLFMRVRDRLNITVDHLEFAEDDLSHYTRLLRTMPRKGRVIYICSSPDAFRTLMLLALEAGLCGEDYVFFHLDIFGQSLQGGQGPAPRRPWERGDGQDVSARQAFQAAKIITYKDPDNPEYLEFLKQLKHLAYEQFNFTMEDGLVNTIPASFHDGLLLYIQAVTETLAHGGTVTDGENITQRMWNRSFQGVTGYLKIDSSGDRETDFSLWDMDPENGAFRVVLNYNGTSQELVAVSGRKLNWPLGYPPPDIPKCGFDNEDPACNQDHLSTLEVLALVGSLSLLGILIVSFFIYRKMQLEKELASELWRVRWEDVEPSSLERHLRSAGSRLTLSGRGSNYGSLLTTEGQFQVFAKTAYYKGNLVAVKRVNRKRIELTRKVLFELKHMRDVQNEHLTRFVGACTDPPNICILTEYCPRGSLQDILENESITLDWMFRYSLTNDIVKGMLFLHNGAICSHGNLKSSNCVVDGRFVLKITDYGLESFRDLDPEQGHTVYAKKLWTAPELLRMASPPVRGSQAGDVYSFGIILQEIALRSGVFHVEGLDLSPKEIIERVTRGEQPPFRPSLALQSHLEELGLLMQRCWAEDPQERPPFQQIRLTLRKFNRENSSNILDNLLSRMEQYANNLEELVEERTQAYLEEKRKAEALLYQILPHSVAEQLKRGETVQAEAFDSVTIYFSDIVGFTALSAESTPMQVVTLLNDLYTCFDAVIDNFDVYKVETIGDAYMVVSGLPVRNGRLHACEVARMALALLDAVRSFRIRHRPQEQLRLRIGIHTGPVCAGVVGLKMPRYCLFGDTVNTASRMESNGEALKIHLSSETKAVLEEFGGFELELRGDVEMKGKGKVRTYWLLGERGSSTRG
row,SMILES,"activity change, negative = inhibition"
1,O=c1c(O)c(-c2ccc(O)c(O)c2)oc2cc(O)cc(O)c12,-14.9% (inactive)
2,Nc1ccn([C@H]2CC[C@@H](CO)O2)c(=O)n1,2.46% (inactive)
3,CC1COc2c(N3CCN(C)CC3)c(F)cc3c(=O)c(C(=O)O)cn1c23 (configuration not stated),2.88% (inactive)
4,O=C(c1ccc(OCCN2CCCCC2)cc1)c1c(-c2ccc(O)cc2)sc2cc(O)ccc12,2.55% (inactive)
5,O=C(CCCN1CCC(O)(c2ccc(Cl)cc2)CC1)c1ccc(F)cc1,1.78% (inactive)
6,Nc1c2c(nc3ccccc13)CCCC2,11.9% (inactive)
7,O=c1c(-c2ccc(O)cc2)coc2cc(O)cc(O)c12,-6.43% (inactive)
8,COc1ccc2[nH]cc(CCNC(C)=O)c2c1,2.73% (inactive)
9,NCCc1cnc[nH]1,18.9% (inactive)
10,CN(C)CCOC(c1ccccc1)c1ccccc1,3.51% (inactive)
11,O=C1N(c2ccccc2)c2ccccc2C1(Cc1ccncc1)Cc1ccncc1,9.69% (inactive)
12,CC(C)(Oc1ccc(C2CC2(Cl)Cl)cc1)C(=O)O (configuration not stated),-1.6% (inactive)
13,NC(CO)C(=O)NNCc1ccc(O)c(O)c1O (configuration not stated),-0.438% (inactive)
14,Cc1cn([C@H]2C=C[C@@H](CO)O2)c(=O)[nH]c1=O,1.55% (inactive)
15,CCC1(C)CC(=O)NC1=O (configuration not stated),2.73% (inactive)
